# Assay outcomes from PubChem BioAssay.
# The list is not random: actives were taken first. Their share in the collection is about 9.2%.
# ELG1 genotoxic: qHTS screen for small molecules that induce genotoxicity in human embryonic kidney (HEK293T) cells expressing luciferase-tagged ELG1. 330,000 tested, 1.3% active. AID 504466, 2011. HEK293T ELG1-luciferase reporter, luminescence, 16 h. Potency, µM (highest dose often 46 µM), for the others: at the highest dose activity change, positive = activation, actives largely listed as activators; further: % of control where 0% means no effect; nearly all actives have a fitted effect of over 60% in size
#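 Luminescence read-out: rising ELG1-luciferase signal, reflecting elevated ELG1 protein under genetic stress, flags genotoxic compounds. Cells were treated for 16 hr at 37 °C before ONE-Glo detection.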
# SMN2 splice up: qHTS Assay for Enhancers of SMN2 Splice Variant Expression. 210,000 tested, 2.8% active. Potency, µM (top dose mostly 46.1 µM), inactives show at the top dose activity change, positive = activation, most hits filed as activators. HEK293 SMN2-luciferase splicing reporter, luminescence, 30-36 h; further: % of control where 0% means no effect; nearly all actives have a fitted effect of over 55% in size
#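 HEK293 cells carry an SMN2 minigene-luciferase reporter in which exon 7 inclusion puts luciferase in frame. Cells were seeded at 2000 cells/well, attached for 10-12 hours, then exposed to compounds for 30-36 hours at 37C before ONE-Glo luminescence.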
# FLuc modulator: qHTS profiling assay for firefly luciferase inhibitor/activator using purifed enzyme and Km concentrations of substrates (counterscreen for miR-21 project). purified FLuc, Km substrates, luminescence inhibition. Potency, µM (doses to about 57.5 µM), for the others: top-dose activity change, negative = inhibition, usual class: inhibitors. Luciferin 4-monooxygenase (Photinus pyralis), P08659. AID 588342, 2011. 360,000 tested, 6.9% active;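 further: plate controls were vehicle for no effect and reference inhibitor for full effect; nearly all actives have a fitted effect of over 55% in size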
# Target sequence (P08659 whole entry, looked up): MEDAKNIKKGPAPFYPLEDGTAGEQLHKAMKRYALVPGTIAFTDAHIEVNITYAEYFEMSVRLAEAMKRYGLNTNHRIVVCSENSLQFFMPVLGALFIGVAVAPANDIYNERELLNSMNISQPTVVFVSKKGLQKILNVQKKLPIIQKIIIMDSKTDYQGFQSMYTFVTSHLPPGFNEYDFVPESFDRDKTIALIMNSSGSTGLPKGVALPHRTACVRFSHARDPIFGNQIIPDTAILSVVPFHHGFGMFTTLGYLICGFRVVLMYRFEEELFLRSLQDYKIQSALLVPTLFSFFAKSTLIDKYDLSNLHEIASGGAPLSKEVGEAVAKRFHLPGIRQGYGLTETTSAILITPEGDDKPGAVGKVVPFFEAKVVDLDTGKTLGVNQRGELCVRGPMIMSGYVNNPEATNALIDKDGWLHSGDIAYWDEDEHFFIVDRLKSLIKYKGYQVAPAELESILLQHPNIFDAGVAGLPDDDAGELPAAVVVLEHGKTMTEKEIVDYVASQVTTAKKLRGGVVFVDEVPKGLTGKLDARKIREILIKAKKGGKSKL
#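 Purified P. pyralis luciferase, 10 nM final, with Km-level 10 uM D-luciferin and 10 uM ATP in 50 mM Tris acetate pH 7.5, 10 mM Mg acetate, 0.01% Tween-20, 0.05% BSA; 6-point qHTS titration about 60 µM downward; luminescence read.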
# Rab9 prom act: qHTS Assay for Rab9 Promoter Activators. Huh7 Rab9 promoter-luciferase reporter, luminescence, 24 h. Potency, µM (titrated, usually from 9.22 µM), without a hit: at the highest dose activation, negative = inhibition, usual class: activators. 320,000 tested, 2.8% active; further: % of control where 0% means no effect; nearly all actives have a fitted effect of over 60% in size
#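 Luminescence read-out: Huh7 cells stably expressing Rab9-luciferase, treated 24 h with compound at 37 °C, then lysed with luciferase reagent for 10 min at ambient before reading.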
# ELG1 DNA repair: qHTS screen for small molecules that inhibit ELG1-dependent DNA repair in human embryonic kidney (HEK293T) cells expressing luciferase-tagged ELG1; HEK293T ELG1-luciferase reporter, luminescence, 16 h; DNA damage induced by 5-fluorouridine; Potency, µM (doses to about 46.1 µM), without a hit: at the top dose activity change, negative = inhibition, most hits filed as inhibitors; 330,000 tested, 2.3% active; AID 504467, 2011; further: on the % scale 0 is the no-effect control and ±100 the full control effect; nearly all actives have a fitted effect of over 55% in size
#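 Step one: seed 2,000 cells per well. Step two: pin-transfer compound or DMSO alongside 5-fluorouridine. Step three: incubate 16 hr, 37 °C, 5% CO2. Step four: add ONE-Glo, wait 30 min, read luminescence.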
# NPC1 promoter act: qHTS Assay for NPC1 Promoter Activators; Huh7 NPC1 promoter luciferase reporter, 24 h; 320,000 tested, 2.4% active; Potency, µM (titrated, usually from 9.22 µM), without a hit: at the highest dose activation, most hits filed as activators; further: % of control where 0% means no effect; nearly all actives have a fitted effect of over 60% in size
#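 Readout is luciferase luminescence, reflecting NPC1 promoter activation in stably transfected Huh7 cells after 24 h compound exposure at 37 °C in reduced-serum medium with 10% FBS.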
# Active calls of the source: *; u = inconclusive; x = no result shown. The call rests on the fitted dose curve; in most records, active means well fitted curve in the direction sought with a large enough effect; inconclusive means small, poorly fitted or top-dose-only effect, or another doubt; inactive means no such curve, though single readings can be large; an effect the other way counts as inactive or inconclusive. Potency means the concentration at half of the fitted maximal effect.
SMILES,ELG1 genotoxic,SMN2 splice up,FLuc modulator,Rab9 prom act,ELG1 DNA repair,NPC1 promoter act
CN=C1NN=C(c2cc(C)n(-c3ccc(Cl)cc3)c2C)CS1,u,-7%,4.8µM*,2.5µM*,u,4µM*
Cc1onc(-c2c(F)cccc2Cl)c1C(=O)OCC(=O)c1c[nH]c2ccccc12,-11%,x,-8%,-3%,23µM*,-4%
Cc1ccc(C2=NNC(=Nc3ccc(F)cc3)SC2)cc1,-1%,-1%,17µM*,18%,-3%,30%
O=c1c(Cl)c(Cl)cnn1-c1ccccc1,-6%,-86%,-2%,-53%,18µM*,-45%
Cc1cc(C)cc(NC(=O)c2cccc3c2C(=O)N(C2CCCCC2)C3)c1,-1%,-3%,-1%,-1%,u,-7%
CN(C)c1ccc(NC(=O)C(=O)C2C(=O)Nc3ccccc32)cc1 (stereo unspecified),u,x,11µM*,21%,u,24%
CN(CC(=O)Nc1ccc(F)cc1)C(=O)Cn1cnc2ccc(Cl)cc2c1=O,-3%,x,-1%,3%,6%,-3%
COC(=O)c1sc(NC(=O)c2ccc([N+](=O)[O-])o2)c(C#N)c1C,-8%,x,27µM*,-9%,4.6µM*,-1%
CCOc1ccc(NC(=O)CCC(=O)NNC(=O)COc2ccc(C)cc2Br)cc1,u,x,2.1µM*,u,u,u
Oc1ccc(COC2CCCC2)c2cccnc12,x,x,2%,-17%,x,-29%
CCOC(=O)c1c(C)[nH]c(C(=O)CSc2nc3ccccc3o2)c1C,5%,0.32µM*,9%,-2%,13%,-5%
CC(=O)NC(Cc1c[nH]c2ccccc12)C(=O)OCC(=O)Nc1cc(C)on1 (stereo unspecified),-1%,-12%,-1%,-5%,12%,2%
CC1(C)Cc2c(sc3nc(-c4cc5ccccc5o4)n(N)c(=O)c23)CO1,1%,11µM*,6µM*,2.8µM*,u,3.2µM*
O=C1C=C(c2ccc(F)c(Cl)c2)C[C@@H](c2ccc(F)cc2)C1,1%,x,-4%,-1%,-2%,0%
Cc1ccc(NC(=O)CNNC(=O)c2cccc([N+](=O)[O-])c2)cc1[N+](=O)[O-],3%,x,x,x,-15%,x
COc1ccc(/C(N)=N/OC(=O)CSc2ccccc2)cc1,u,27%,4.8µM*,3.2µM*,u,u
COc1cc(OC)c(Nc2c3c(nc4nc(-c5cccs5)nn24)CCCC3)cc1Cl,x,x,24µM*,x,x,x
COc1ccc(-n2nc3c(N4CCCC(C(=O)NCc5cccc(F)c5)C4)nnc(C)c3c2C)cc1 (stereo unspecified),x,x,0%,x,x,x
O=C(N/N=C/c1ccc(OC(=O)c2ccco2)cc1)c1ccccn1,u,x,2.7µM*,1.8µM*,u,2.8µM*
O=C(CCc1ccccc1)OCC(=O)c1ccc([N+](=O)[O-])cc1,2%,3%,-1%,1%,-7%,-5%
N/C(=N\OC(=O)c1ccc(=O)n(Cc2ccccc2)c1)c1ccccn1,14%,-5%,u,3%,6%,0%
COc1ccc(Cl)cc1-c1nc(SCC(=O)NCCN2C(=O)CSC2=O)n[nH]1,3%,-4%,0%,1%,-13%,-1%
C/C(=N\NC(=O)C1(C)CC1(Br)Br)c1cccc(NC(=O)c2ccc(C)o2)c1 (stereo unspecified),-20%,x,-14%,2%,7.3µM*,-5%
CN(C)c1ccc(N=Nc2ccc(C(=O)O)cc2)cc1,-6%,x,0.24µM*,0.0002µM*,u,0.013µM*
CC1=C(CO)C(=O)OC([C@@H](C)C2CC[C@H]3C4C[C@H]5O[C@]56[C@@H](O)C=CC(=O)[C@]6(C)C4CC[C@]23C)C1 (stereo partly specified),-22%,x,-4%,-41%,9.2µM*,-52%
SMILES,ELG1 genotoxic,SMN2 splice up,FLuc modulator,Rab9 prom act,ELG1 DNA repair,NPC1 promoter act
CCOc1ccc(Nc2nc3ccccc3n3cnnc23)cc1,-1%,x,13µM*,-11%,u,2%
Fc1ccc(-c2nnn3c2nc(NCc2ccccc2)c2ccccc23)cc1,0%,-1%,4%,-4%,0%,5%
CC1CCN(Cc2nc(-c3ccccc3)no2)CC1,5.2µM*,x,12µM*,2.8µM*,u,2.8µM*
Cc1cc(NC(=S)Nc2ccc(C)c(Cl)c2)n[nH]1,u,18µM*,17µM*,u,u,u
O=C(N/N=C/c1ccccc1C(=O)O)c1ccccc1Br,0%,10%,u,17%,0%,0%
CC1(c2ccccc2)NC(=O)N(CC(=O)NNC(=O)c2ccccc2)C1=O (stereo unspecified),0%,x,0%,-1%,1%,8%
CCOc1ccc(Nc2oc(-c3ccc(COc4ccccc4C)o3)nc2C#N)cc1,x,x,4%,x,x,x
CCC(C)(C)NC(=O)C(c1ccccn1)N(C(=O)c1csnn1)c1ccc(C)c(C)c1 (stereo unspecified),-6%,6%,-1%,-3%,-14%,-8%
COC(=O)[C@H]1C[C@@H](c2ccccc2)[C@H](C)C1(C)C,4%,x,0%,0%,1%,3%
N#CCc1nc(CSc2nc3ccccc3s2)cs1,18µM*,25%,u,u,u,29%
COc1ccc(-c2csc(-c3cccs3)n2)c(OC)c1,2.1µM*,11µM*,3.4µM*,1.3µM*,u,u
OCCC1CN(Cc2cnc(-c3ccc(Cl)cc3)nc2)CCN1C1CCCC1 (stereo unspecified),0%,x,-1%,-15%,6.5µM*,2%
CCCN1CCN(CCCNC(=O)C2CCCN(c3nc4ccc(OCC)cc4s3)C2)CC1 (stereo unspecified),1%,10%,2%,-12%,5%,-2%
Cc1ccc2oc(-c3ccc(C)c(NC(=S)NC(=O)c4cccs4)c3)nc2c1,8.2µM*,u,6µM*,29%,u,19%
CC1CN(C(=O)c2cccc(C(=O)N3CC(C)OC(C)C3)c2)CC(C)O1 (stereo unspecified),3%,-22%,4%,-5%,1%,-6%
O=S(=O)(c1cccc2ccccc12)N1CCN(c2ccc(Cl)c(Cl)c2)CC1,x,-26%,2%,x,x,x
Cc1cc2nc3c(c(=O)n2[nH]1)CCCC3,5%,26%,-1%,1%,u,0%
O=C(O)COc1ccccc1/C=N/NC(=O)c1ccc(F)cc1,1%,-6%,9.5µM*,10%,-1%,-8%
CCn1cc(C(=O)O)c(=O)c2cc(F)c(N3CCN(C(=S)NC(=O)c4ccccc4F)CC3)cc21,-4%,x,1%,-1%,u,2%
